# This excerpt belongs to a sample that is enriched for hits.
# Giardia FBPA inh-1: inhibitors of Giardia lamblia fructose-1,6-bisphosphate aldolase. Potency, µM (highest dose often 59.6 µM), for the others: at the highest dose activity, negative = inhibition, most hits filed as inhibitors. hit rate 0.71% among 290,000. purified Giardia FBPA. AID 2451; also: nearly all actives have a fitted effect of over 55% in size
# Target sequence (A8B2U2 whole entry, looked up): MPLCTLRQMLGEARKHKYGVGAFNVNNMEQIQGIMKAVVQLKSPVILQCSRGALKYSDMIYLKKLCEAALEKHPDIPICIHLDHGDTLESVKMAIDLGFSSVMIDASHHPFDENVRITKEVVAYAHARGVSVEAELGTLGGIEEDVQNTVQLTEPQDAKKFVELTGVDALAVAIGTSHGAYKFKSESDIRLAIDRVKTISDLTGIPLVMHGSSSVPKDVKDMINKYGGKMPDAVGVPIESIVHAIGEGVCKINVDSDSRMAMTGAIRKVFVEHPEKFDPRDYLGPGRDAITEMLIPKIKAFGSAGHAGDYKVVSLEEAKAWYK
#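 40 nM FBPA preincubated 10 min at RT with compound (up to 57.5 uM final), then substrate plus GAPDH/TPI/NAD/arsenate coupling and diaphorase/resazurin added. Fluorescence read after 20 min at RT, 525/598 nm.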
# Cruzain Triton: blocks cruzain activity in presence of Triton detergent | purified cruzain, Z-FR-AMC fluorescence, 0.01% Triton | Potency, µM, for the others: max response, negative = inhibition, actives largely listed as inhibitors | hit rate 0.43% among 200,000 | AID 1478;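 also: plate controls were neutral wells for no effect and buffer without enzyme for full effect; nearly all actives have a fitted effect of over 40% in size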
#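 Enzyme 1.5 nM, Z-FR-AMC 2 uM, NaOAc 100 mM pH 5.5, DTT 5 mM, Triton X-100 0.01%; 15 min RT compound preincubation; kinetic ex360/em450, 60 s delta.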
# Cruzain noTriton: blocks cruzain activity in detergent-free assay | hit rate 2.3% among 200,000 | purified cruzain, Z-FR-AMC fluorescence, no detergent | AID 1476 | P25779 | Potency, µM, for inactives: max response, negative = inhibition, most hits filed as inhibitors;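 also: plate controls were enzyme without inhibitor for no effect and buffer without enzyme for full effect; nearly all actives have a fitted effect of over 40% in size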
#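 Purified cruzain at 1.5 nM, pre-incubated 15 min with compound at room temperature in 100 mM sodium acetate pH 5.5, 5 mM DTT, 0.00005% Triton X-100. Reaction started with 2 uM Z-FR-AMC; AMC fluorescence increase over 60 s gives rate.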
# Giardia growth: inhibitors of Giardia lamblia growth. Giardia lamblia trophozoite growth inhibition. Potency, µM (highest dose often 57.5 µM), inactives show at the top dose activity change, negative = inhibition, actives largely listed as inhibitors. AID 2785. hit rate 5% among 1,500. shares compounds with Giardia FBPA inh-1;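 also: trophozoites exposed to compound for 48 h at 37 °C; nearly all actives have a fitted effect of over 70% in size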
# Mammal cell tox: toxic to mammalian cells in Giardia aldolase counter-screen; hit rate 4% among 1,500; AID 2786; Potency, µM (top dose mostly 57.5 µM), for the others: at the highest dose viability change, negative = toxicity, hits mostly inhibitors; mammalian cell viability counter-screen, qHTS; shares compounds with Giardia FBPA inh-1;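 also: Chinese hamster ovary cells used as mammalian cytotoxicity surrogate; viability measured as cellular ATP by luminescence; compound exposure lasted 48 h before reading; nearly all actives have a fitted effect of over 60% in size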
# Giardia FBPA inh-2: confirmation of Giardia fructose-bisphosphate aldolase inhibitors; shares compounds with Giardia FBPA inh-1; purified Giardia aldolase enzyme activity, qHTS; Potency, µM (series often up to 57.5 µM), for inactives: at the highest dose activity change, negative = inhibition, actives largely listed as inhibitors; hit rate 5% among 1,500; AID 2787; also: nearly all actives have a fitted effect of over 45% in size
# Rabbit aldolase: rabbit FBP aldolase inhibition by Giardia aldolase hits; Potency, µM (doses to about 57.5 µM), inactives show at the top dose activity, negative = inhibition, hits mostly inhibitors; hit rate 4% among 1,500; shares compounds with Giardia FBPA inh-1; Rabbit muscle FBPA enzyme inhibition, selectivity counter-screen; also: nearly all actives have a fitted effect of over 60% in size
# GAPDH coupling: GAPDH inhibition flagged for Giardia aldolase hits; shares compounds with Giardia FBPA inh-1; GAPDH coupling enzyme counterscreen, biochemical, qHTS; Potency, µM (top dose mostly 57.5 µM), for inactives: at the highest dose activity change, negative = inhibition, hits mostly inhibitors; hit rate 6% among 1,500; AID 2795; also: nearly all actives have a fitted effect of over 55% in size
# Active calls of the source: *; ? = inconclusive; nt = not tested or not shown; [ ] = another dose, or the depositor's remark. Calls follow the shape of the dose curve; as a rule, active = well fitted curve in the direction sought with a large enough effect; inconclusive = small, poorly fitted or top-dose-only effect, or another doubt; inactive = no such curve, though single readings can be large; an effect the other way counts as inactive or inconclusive. Unless noted, % is scaled to controls: 0 for no effect and ±100 for the full control effect; potency is read from the fitted curve at half-maximal effect.
SMILES,Giardia FBPA inh-1,Cruzain Triton,Cruzain noTriton,Giardia growth,Mammal cell tox,Giardia FBPA inh-2,Rabbit aldolase,GAPDH coupling
CCCN(c1ccccc1F)S(=O)(=O)c1ccc2c(c1)C(C)(C)C(=O)N2C,nt,-4%,?,nt,nt,nt,nt,nt
CCOC(=O)C(C)Sc1nnc2ccc3ccccc3n12 (stereo not drawn),nt,-4%,-3%,nt,nt,nt,nt,nt
COc1cccc(C(=O)NC(=S)Nc2ccc3oc(=O)ccc3c2)c1,?,-4%,-10%,nt,nt,nt,nt,nt
Cc1ccc(C)c(Nc2ncnc3onc(C)c23)c1,nt,-1%,1%,nt,nt,nt,nt,nt
CCC(C)(C)C1CCc2c(sc(NC(=O)C3c4ccccc4Oc4ccccc43)c2C(N)=O)C1 (stereo not drawn),nt,-2%,-2%,nt,nt,nt,nt,nt
Cc1ccc(/C=C/C(=O)Nc2nc(-c3cccs3)ns2)cc1,nt,-4%,?,nt,nt,nt,nt,nt
Cc1nc(N2CCCCC2)c2sc(=S)n(C)c2n1,4%,-4%,12%,nt,nt,nt,nt,nt
CCC(Sc1nc2ncccc2[nH]1)C(=O)NCCc1ccccc1 (stereo not drawn),2.2µM*,nt,nt,4%[10.4 µM],0%,4%,13%,-6%
Cc1cc(C)cc(OCC(=O)Nc2ccc(F)cc2)c1,2%,0%,-19%,nt,nt,nt,nt,nt
COc1ccc(N2CSC3=C(C#N)C(c4cccc(OC)c4OC)CC(=O)N3C2)cc1 (stereo not drawn),2µM*,-16%,6%,15%,7%,?,?,?
CCC(=O)Nc1c2c(nn1-c1ccc(OC)cc1)CSC2,-4%,nt,nt,nt,nt,nt,nt,nt
O=C(NN1C(=O)CSC1=S)c1cccnc1,16µM*,nt,nt,10%,-1%,1%,3%,11%
COc1ccc(-c2c(C#N)c(SCC(=O)c3cc4ccccc4oc3=O)nc(C)c2C(=O)Nc2ccccc2)cc1,9%,-1%,?,nt,nt,nt,nt,nt
CCOC(=O)CC(=O)CSc1nc2c(c(-c3cccs3)c1C#N)CCC2,10%,-8%,-6%,nt,nt,nt,nt,nt
Cc1nnc(N/N=C\c2ccc(-c3cccc(C(=O)O)c3)o2)n1N,8.9µM*,nt,nt,-53%,-6%,?,?,?
O=C(/C=C/c1cn(CC(O)CN2CCCCCC2)c2ccccc12)c1ccc(Br)cc1 (stereo not drawn),nt,-11%,?,nt,nt,nt,nt,nt
CC(=O)/C(=N\Nc1ccc(C)cc1)Sc1nncn1C,3.5µM*,-8%,-8%,-5%[38.3 µM],-1%,-2%,-2%,-21%
O=S(=O)(c1ccc(N2CCC(c3ccc(Cl)cc3)=N2)cc1)N(CCO)CCO,-1%,4%,?,nt,nt,nt,nt,nt
CC(C)(N=NC(C)(C)C1=NCCN1)C1=NCCN1,nt,2%,-2%,nt,nt,nt,nt,nt
CCCCc1nnc(NC(=O)CSCc2cc(=O)n3cc(C)sc3n2)s1,4µM*,nt,nt,7%[38.3 µM],?,?,19%,-5%
C=CCNC(=S)NN=C1CCC(c2ccccc2)CC1 (stereo not drawn),7.9µM*,nt,nt,7%[38.3 µM],?,-26%,5%,2%
CCN1CCc2nc(N)sc2C1,11µM*,nt,nt,-19%,14%,?,?,28µM*
COc1ccc(CN2CCN(Cc3c[nH]c4ccccc34)CC2)cc1,?,nt,nt,-9%[38.3 µM],2%,-4%,-5%,-12%
Nn1cnnc1N/N=C/c1cccc(Cl)c1Cl,?,nt,nt,-4%[38.3 µM],-7%,9.2µM*,12µM*,15µM*
Cc1ccc(NC(=O)CCn2c(=O)oc3ccccc32)cc1,-7%,1%,-3%,nt,nt,nt,nt,nt
SMILES,Giardia FBPA inh-1,Cruzain Triton,Cruzain noTriton,Giardia growth,Mammal cell tox,Giardia FBPA inh-2,Rabbit aldolase,GAPDH coupling
O=C(NNC(=O)C12CC3CC(CC(C3)C1)C2)c1ccccn1,18µM*,nt,nt,?,32µM*,6%,0%,-14%
CC1(C)CCC[C@@](C)([C@H]2CC[C@]3(C)[C@@H]2[C@H](O)C[C@@H]2[C@@]4(C)CC[C@H](O)C(C)(C)[C@@H]4CC[C@]23C)O1,-2%,nt,nt,nt,nt,nt,nt,nt
O=C(CC1C(=O)OCC2CCCCN21)Nc1ccccc1C(F)(F)F (stereo not drawn),22µM*,nt,nt,54%,23%,5%,0%,13%
O=[N+]([O-])c1ccccc1CN1CCN(Cc2c[nH]c3ccccc23)CC1,20µM*,nt,nt,5%[10.4 µM],-23%,1%,3%,5%
CCOc1ccccc1Nc1nc(-c2cccnc2)cs1,16%,nt,nt,nt,nt,nt,nt,nt
CCOC(=O)N1CCN(CCC(=O)c2ccc(Br)cc2)CC1,-26%,nt,nt,nt,nt,nt,nt,nt

# Screens (PubChem)
